Most compounds without a hit are left out; they make up all but 4.1% or so of the library.
hgDAF-12 ag: agonists of H. glycines DAF-12 nuclear receptor | activation, % at 6.8 µM | HEK293 GAL4-hgDAF12 UAS-luciferase reporter, agonist luminescence; normalized to butyrate control | 1.8% of 370,000 active | AID 687014;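 active means activation above a cutoff set at the mean of all screened compounds plus 3 SD, cut at about 10% in these data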
DAX1 inh-1: inhibitors of DAX1 repression of SF-1 activated StAR promoter; AID 652010; 1.1% of 370,000 active; HEK293T StAR-luciferase reporter, SF-1/DAX-1 repression relief; inhibition, % at 6.8 µM;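 active means inhibition above the mean over all tested compounds plus 3 SD, cut at about 3.6% in these data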;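 further: higher inhibition means more luminescence from relief of DAX-1 repression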
ssDAF-12 act: activates DAF-12 receptor from parasite S. stercoralis. HEK293 ssDAF-12/GRIP1 lit1-tk-luc reporter, luminescence; % of 3 µM dafachronic acid response. activation, % at 6.8 µM. 1% of 370,000 active;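 active means activation above the mean over all tested compounds plus 3 SD, cut at about 0.9% in these data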
DAX1 inh-2: inhibitors of human orphan nuclear receptor DAX1 (NR0B1); HEK293 Gal4-DAX1 luciferase reporter, luminescence; inhibition, % at 6.75 µM; 0.99% of 340,000 active;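 active means inhibition above the mean over all tested compounds plus 3 SD, cut at about 4.2% in these data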;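 further: inhibition shows as a rise in luminescence from relieved DAX1 repression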
Target sequence (P51843 207-470 limits assumed): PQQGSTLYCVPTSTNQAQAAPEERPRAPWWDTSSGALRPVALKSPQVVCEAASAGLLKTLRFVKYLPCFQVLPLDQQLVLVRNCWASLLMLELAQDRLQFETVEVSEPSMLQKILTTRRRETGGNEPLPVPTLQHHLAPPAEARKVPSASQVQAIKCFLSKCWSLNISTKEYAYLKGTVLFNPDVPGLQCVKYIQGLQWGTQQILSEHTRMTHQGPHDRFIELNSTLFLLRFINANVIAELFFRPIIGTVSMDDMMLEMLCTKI
hcDAF12 agonist: H. contortus DAF-12 activation, primary screen | HEK293 hcDAF-12 lit1-tk-luc reporter, luminescence; 0% DMSO, 100% Δ7-dafachronic acid | activation, % at 6.8 µM | 1.4% of 370,000 active | AID 652067;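 active means activation above the mean of all tested compounds plus 3 SD, cut at about 5.5% in these data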
DAX1 inh confirm: NR0B1 (human) inhibition, confirmation. shares compounds with DAX1 inh-1. HEK293T StAR-promoter luciferase reporter, SF-1/DAX-1 repression. inhibition, % at 6.8 µM. 87% of 2,400 active;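 active means inhibition above the average of every tested compound plus 3 SD, cut at about 3.8% in these data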;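 further: active compounds raise luminescence by relieving repression of the StAR reporter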
SF1 AF2mut Luc: counter-screen for DAX1 inhibitors: nonselective inhibitors with SF-1 AF2 mutant | shares compounds with DAX1 inh-1 | HEK293 StAR-luciferase, luminescence | inhibition, % at 6.8 µM | 78% of 2,400 active;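 active means inhibition above the mean of all tested compounds plus 3 SD, cut at about 3% in these data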
Numbers stand for hits.

For COc1ccccc1OCCCC(=O)Nc1nnc(C2CCCO2)s1 (stereo unspecified) the results were hgDAF-12 ag inactive, DAX1 inh-1 6.1, ssDAF-12 act inactive, DAX1 inh-2 inactive, hcDAF12 agonist inactive, DAX1 inh confirm 4.2 and SF1 AF2mut Luc 3.7.
Cc1cccc(NC(=O)NC2CCCCCCC2)c1 was read as hgDAF-12 ag inactive, DAX1 inh-1 5.7, ssDAF-12 act inactive, DAX1 inh-2 inactive, hcDAF12 agonist inactive, DAX1 inh confirm 4.9 and SF1 AF2mut Luc 3.6.
Screening O=C(Nc1ccc(Br)cc1)N1CCc2ccccc2C1 returned hgDAF-12 ag inactive, DAX1 inh-1 5.3, ssDAF-12 act inactive, DAX1 inh-2 inactive, hcDAF12 agonist inactive, DAX1 inh confirm 5.5 and SF1 AF2mut Luc 3.0.
For CCOC(=O)c1[nH]c(C)c(C(=O)OCc2ccc(C)cc2)c1C the results were hgDAF-12 ag inactive, DAX1 inh-1 inactive, ssDAF-12 act inactive, DAX1 inh-2 inactive and hcDAF12 agonist inactive.
For Nc1cc(N)nc(SCc2ccccc2)n1 the results were hgDAF-12 ag inactive, DAX1 inh-1 inactive, ssDAF-12 act inactive, DAX1 inh-2 inactive and hcDAF12 agonist inactive.
COc1ccc(/C(N)=N/OC(=O)C2CCCCC2)cc1OC was read as hgDAF-12 ag inactive, DAX1 inh-1 6.0, ssDAF-12 act inactive, DAX1 inh-2 inactive, hcDAF12 agonist inactive, DAX1 inh confirm inactive and SF1 AF2mut Luc 3.6.
COc1cc(/C=N/NC(=O)c2ccc3c(c2)OCCO3)cc(Cl)c1O was read as hgDAF-12 ag inactive, DAX1 inh-1 inactive, ssDAF-12 act inactive, DAX1 inh-2 inactive and hcDAF12 agonist inactive.
`Nc1cnn(C2OC(CO)C(O)C2O)c(=O)n1` (stereo unspecified) gave hgDAF-12 ag inactive, DAX1 inh-1 4.6, ssDAF-12 act inactive, DAX1 inh-2 inactive, hcDAF12 agonist inactive, DAX1 inh confirm 6.8 and SF1 AF2mut Luc inactive.
`CC(/C=C/c1ccccc1F)=N\NC(=O)c1ccc(Cl)cc1` gave hgDAF-12 ag inactive, DAX1 inh-1 inactive, ssDAF-12 act inactive, DAX1 inh-2 inactive and hcDAF12 agonist inactive.
Screening COc1ccc(O)c(C(=O)CC(=O)c2cccnc2)c1 returned hgDAF-12 ag inactive, DAX1 inh-1 6.5, ssDAF-12 act inactive, DAX1 inh-2 inactive, hcDAF12 agonist inactive, DAX1 inh confirm 7.3 and SF1 AF2mut Luc 6.9.
Screening COC(=O)[C@]12C[C@H](CC(=O)NCCc3ccccc3OC)C(=O)N(Cc3ccco3)C1=C[C@H](C1CCCC1)O[C@@H]2C returned hgDAF-12 ag inactive, DAX1 inh-1 inactive, ssDAF-12 act inactive and hcDAF12 agonist inactive.
CC(=O)Nc1ccc(C(=O)OCc2ccc(F)cc2)cc1 was read as hgDAF-12 ag inactive, DAX1 inh-1 inactive, ssDAF-12 act inactive, DAX1 inh-2 inactive and hcDAF12 agonist inactive.
Screening COc1cccc(CN2CC(C(=O)N3CCCC3)CCC2=O)c1 (stereo unspecified) returned hgDAF-12 ag inactive, DAX1 inh-1 inactive, ssDAF-12 act inactive, DAX1 inh-2 inactive and hcDAF12 agonist inactive.
For C/C(=N\NC(=O)c1ccco1)c1ccc(NC(=O)C(F)(F)F)cc1 the results were hgDAF-12 ag inactive, DAX1 inh-1 7.2, ssDAF-12 act inactive, DAX1 inh-2 inactive, hcDAF12 agonist inactive, DAX1 inh confirm inactive and SF1 AF2mut Luc inactive.
Screening Cc1cc(NN=Cc2ccccn2)nc2ccccc12 returned hgDAF-12 ag inactive, DAX1 inh-1 inactive, ssDAF-12 act inactive and hcDAF12 agonist inactive.
CN1CCN(C(=O)c2cc(COc3ccccc3)on2)[C@@H](c2ccccc2)C1 was read as hgDAF-12 ag 11.4, DAX1 inh-1 5.8, ssDAF-12 act 1.1, DAX1 inh-2 inactive, hcDAF12 agonist inactive, DAX1 inh confirm 6.0 and SF1 AF2mut Luc inactive.
CCOC(=O)CSC1=C(C#N)C(c2ccc(C)o2)CC(=O)N1 (stereo unspecified) was read as hgDAF-12 ag inactive, DAX1 inh-1 5.6, ssDAF-12 act inactive, DAX1 inh-2 inactive, hcDAF12 agonist inactive, DAX1 inh confirm 17 and SF1 AF2mut Luc inactive.
For Cc1ccc(C(=O)CSc2nnc(N)s2)c(C)c1 the results were hgDAF-12 ag 13, DAX1 inh-1 7.8, ssDAF-12 act 1.0, DAX1 inh-2 inactive, hcDAF12 agonist inactive, DAX1 inh confirm 8.9 and SF1 AF2mut Luc 5.4.
Screening COC(=O)[C@]12C[C@H](CC(=O)NCC3CCCCC3)C(=O)N(Cc3ccc(Cl)cc3Cl)C1=C[C@H](COCc1ccccc1)O[C@@H]2C returned hgDAF-12 ag inactive, DAX1 inh-1 inactive, ssDAF-12 act inactive and hcDAF12 agonist inactive.
`Cc1nn(-c2ccccc2)c(Cl)c1/C=N/NC(=O)c1ccnn1C` gave hgDAF-12 ag inactive, DAX1 inh-1 7.2, ssDAF-12 act inactive, DAX1 inh-2 inactive, hcDAF12 agonist inactive, DAX1 inh confirm 9.4 and SF1 AF2mut Luc 6.4.
Screening CCc1ccc(NC(=O)N2CCCCCC2)cc1 returned hgDAF-12 ag inactive, DAX1 inh-1 5.2, ssDAF-12 act inactive, DAX1 inh-2 inactive, hcDAF12 agonist inactive, DAX1 inh confirm 9.8 and SF1 AF2mut Luc 7.0.
`C=C(c1ccc2nc(NC(=O)OC)[nH]c2c1)c1cccs1` gave hgDAF-12 ag inactive, DAX1 inh-1 7.7, ssDAF-12 act inactive, DAX1 inh-2 inactive, hcDAF12 agonist inactive, DAX1 inh confirm 37.2 and SF1 AF2mut Luc inactive.
For COc1ccc(CCNC(=O)c2ccc(N(C)S(=O)(=O)c3ccc(C)cc3)cc2)cc1 the results were hgDAF-12 ag inactive, DAX1 inh-1 inactive, ssDAF-12 act inactive, DAX1 inh-2 inactive and hcDAF12 agonist inactive.
CCc1ccc(CNc2ccc3c(c2)ncn3C)cc1 was read as hgDAF-12 ag inactive, DAX1 inh-1 4.6, ssDAF-12 act inactive, DAX1 inh-2 inactive, hcDAF12 agonist inactive, DAX1 inh confirm 7.9 and SF1 AF2mut Luc 6.9.
For CC(=O)/C=C1\OCc2cc(OCc3ccccc3)ccc21 the results were hgDAF-12 ag inactive, DAX1 inh-1 inactive, ssDAF-12 act inactive and hcDAF12 agonist inactive.
For OCc1ccccc1OCc1ccccc1 the results were hgDAF-12 ag inactive, DAX1 inh-1 inactive, ssDAF-12 act inactive and hcDAF12 agonist inactive.
`Cc1cc(S(=O)(=O)Nc2ccc(C(=O)NCC3(N4CCCCC4)CCCCC3)cc2)ccc1F` gave hgDAF-12 ag inactive, DAX1 inh-1 7.4, ssDAF-12 act inactive, DAX1 inh-2 inactive, hcDAF12 agonist inactive, DAX1 inh confirm 7.6 and SF1 AF2mut Luc 6.1.
